Assay outcomes (PubChem BioAssay)
GALK inhibitor: GALK (human) enzyme inhibition. recombinant GALK, Kinase-Glo ATP luminescence, 1 h. Potency, µM (highest dose often 57.5 µM), for inactives: top-dose activity, negative = inhibition, most hits filed as inhibitors. 44,000 tested, under 10 active. P51570;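 note: plate controls were full GALK reaction for no effect and reaction lacking GALK for full effect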
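5 nM GALK; 35 uM ATP; 100 uM D-galactose; 20 mM HEPES pH 8.0, 5 mM MgCl2, 60 mM NaCl, 1 mM DTT, 0.01% BSA; 1 h RT; Kinase-Glo Plus luminescence.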
FH mod: Identification of activators of human fumarate hydratase by quantitative high-throughput screening. Fumarate hydratase, mitochondrial (Homo sapiens), P07954. FH coupled MDH/diaphorase resazurin fluorescence, 15 min. Potency, µM (titrated, usually from 79.9 µM), inactives show top-dose activity change, negative = inhibition, hits mostly inhibitors. hit rate 0.22% among 54,000. AID 1347055, 2019; note: potency is the fitted concentration of half-maximal effect; % is set by controls: 0 for no effect and ±100 for the full control effect; the screen sought activators but most active calls are inhibition curves; nearly all actives have a fitted effect of over 45% in size
Target sequence (P07954 whole entry, looked up): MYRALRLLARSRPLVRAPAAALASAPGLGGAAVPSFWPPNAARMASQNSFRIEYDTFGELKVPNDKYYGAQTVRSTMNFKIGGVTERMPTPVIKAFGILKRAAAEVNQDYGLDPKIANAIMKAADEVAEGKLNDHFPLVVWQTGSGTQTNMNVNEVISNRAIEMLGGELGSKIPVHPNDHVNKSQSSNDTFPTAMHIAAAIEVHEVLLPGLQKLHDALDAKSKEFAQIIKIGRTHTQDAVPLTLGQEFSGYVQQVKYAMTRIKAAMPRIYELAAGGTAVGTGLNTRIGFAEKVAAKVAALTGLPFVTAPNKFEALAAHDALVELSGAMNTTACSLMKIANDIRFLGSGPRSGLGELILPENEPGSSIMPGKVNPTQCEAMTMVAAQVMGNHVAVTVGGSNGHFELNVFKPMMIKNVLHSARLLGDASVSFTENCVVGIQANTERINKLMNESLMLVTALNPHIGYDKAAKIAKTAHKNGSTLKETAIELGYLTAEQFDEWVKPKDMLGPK
PTAP-TSG101 blk: blocks PTAP binding to human TSG101, validation; Q99816; Fluorescence polarization, FITC-PTAP peptide/Tsg101, 20 min; Potency, µM (highest dose often 115 µM), most hits filed as inhibitors; 44,000 tested, under 10 active; AID 1347069; note: potency is the fitted concentration of half-maximal effect; 0% is about no effect
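FITC-labeled PTAP peptide (50 nM final) binding to Tsg101 binding domain (10 uM final) read by fluorescence polarization after 20 min at r.t. in HEPES pH 7.5 buffer. Actives by CRC class, <25 µM.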
DRV1 agonist: agonists of human resolvin D1 receptor DRV1 (GPR32) | hit rate 2.5% among 48,000 | CHO-K1 GPR32 beta-arrestin PathHunter luminescence, 90 min; zero percent set by DMSO-only wells | O75388 | activation, % at 76.9 µM;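 active = activation of at least 60% and not above a set upper limit, about 1 call in 100 departs from these limits; inconclusive = activation of 40% to 60%, or above that upper limit; inactive = activation under 40%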; note: 0% is about no effect
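Beta-arrestin recruitment read-out: luminescence from complemented beta-Gal in CHO-K1 GPR32 PathHunter cells, measured 1 h after detection reagent at ambient temperature following 90 min compound exposure at 37 °C; DMSO served as basal (EC0) control.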
NTMT1 inh: NTMT1 methyltransferase inhibition; Q9BV86; NTMT1 MTase-Glo SAH luminescence, purified enzyme; Potency, µM (highest dose often 114 µM), for inactives: at the top dose activity change, negative = inhibition, most hits filed as inhibitors; hit rate 2.5% among 59,000; AID 1645870;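 note: potency is the fitted concentration of half-maximal effect; plate controls were DMSO vehicle for no effect and no enzyme for full effect; nearly all actives have a fitted effect of over 65% in size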
B2AR arrestin ag: agonists recruiting beta-arrestin to human beta2-adrenergic receptor; Potency, µM (top dose mostly 46.1 µM), hits mostly activators; HTLA Tango cells, beta-arrestin recruitment, luciferase luminescence, 18 h; AID 1347077; P07550; 44,000 tested, under 10 active;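 note: potency is the fitted concentration of half-maximal effect; 0% = DMSO and full agonism = EC100 isoproterenol or metaproterenol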
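Tango cells (recombinant beta2-AR, beta-arrestin, tTA-driven luciferase), 1500/well in DMEM 1% FBS, treated 18 h at 37 °C with compounds up to 46 µM; luciferin mix added, luminescence read after 15 min; %activity curves fitted and curve-classed.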
* marks the source's active call; other numbers are inactive results; i = inactive; ? = inconclusive; · = not tested or not shown; ! = a repeat was not active; [ ] = remark or other dose. Only some compounds are listed: those with a hit (about 3.7% of all), similar ones and a draw of the others. Unless noted, calls come from the whole dose curve; as a rule, active = well fitted curve in the direction sought with a large enough effect; inconclusive = small, poorly fitted or top-dose-only effect, or another doubt; inactive = no such curve, though single readings can be large; an effect the other way counts as inactive or inconclusive.

SMILES	GALK inhibitor	FH mod	PTAP-TSG101 blk	DRV1 agonist	NTMT1 inh	B2AR arrestin ag
Cc1ccccc1C(=O)Nc1cccc(-c2cn3cccnc3n2)c1	-2%	-20%	i	?	-4%	i
Cc1cccc(NC(=O)c2c(C)cc(C)nc2SCC(=O)Nc2c(C)cc(C)cc2C)c1	1%	-6%	i	-24	-11%	i
Cc1nnc(NC(=O)c2ccccc2)s1	1%	-4%	i	-3	-2%	i
CC(C)n1ncnc1-c1cn2c(n1)-c1ccc(O[C@@H](C)C(N)=O)cc1OCC2	·	·	·	·	17%	·
CS(=O)(=O)c1ccc(-c2cn3ccccc3n2)cc1	·	-1%[53.3 µM]	·	9	7.1µM*	·
COc1ccc(N2CCN(CC(O)COc3ccc(C(C)C)c(C)c3)CC2)cc1 (centres undefined)	-10%	-12%	i	104*	?	i
O=C(O)c1cc(O[C@@H]2O[C@H](CO[C@@H]3OC[C@@H](O)[C@H](O)[C@H]3O)[C@@H](O)[C@H](O)[C@H]2O)c2ccccc2c1O	·	-2%[53.3 µM]	·	·	-4%[29.8 µM]	·
CCOC(=O)c1ccccc1NC(=O)COC(=O)CC(C)(C)CC1=NS(=O)(=O)c2ccccc2N1	-2%	-34%	i	84*	-18%	i
O=[N+]([O-])c1ccc(CSc2ncnc3c2ncn3[C@@H]2O[C@H](CO)C(O)[C@H]2O)cc1 (some centres undefined)	·	-10%[53.3 µM]	·	·	·	·
COc1ccc(OC)c(CCNC(=O)CS(=O)(=O)Cc2nc(-c3cccc(Cl)c3)oc2C)c1	7%	-12%	i	88*	4%	i
COc1cc(NC(=O)C2CCCN(S(=O)(=O)c3ccc4c(c3)CCCC(=O)N4)C2)cc(OC)c1 (centres undefined)	-1%	-18%	i	-3	7%	i
CN[C@@H]1C[C@H]2O[C@@](C)([C@@H]1OC)n1c3ccccc3c3c4c(c5c6ccccc6n2c5c31)C(=O)N[C@H]4O	·	-5%[13.5 µM]	·	·	-9%[29.8 µM]	·
CCOc1ccccc1CNC(=O)Cn1nc(N2CCN(c3ccccc3)CC2)ccc1=O	1%	?	i	61*	-6%	i
Cc1cccc(C(=O)Nc2ccc3oc(-c4ccncc4)nc3c2)c1	0%	0%	i	72*	?	i
N#Cc1ncc(C(=O)OCC(=O)NC2C3CC4CC(C3)CC2C4)cn1 (centres undefined)	·	·	·	·	8%	·
COc1ccc(CNC(=O)Cn2nc(N3CCN(c4ccccc4)CC3)ccc2=O)c(OC)c1	0%	-16%	i	10	?	i
COc1ccc(CNC(=O)CC(C)CC2=NS(=O)(=O)c3ccccc3N2)cc1 (centres undefined)	1%	5%	i	5	11%	i
Cc1ccsc1C1N=C(Nc2nc3ccccc3o2)NC2=C1C(=O)CCC2 (centres undefined)	·	·	·	·	6%	·
CCN(CC)CCCNC(=O)c1ccc2c(c1)sc1nc(-c3ccc(C)cc3)cn12	2%	-7%	i	-8	50µM*	i
CCc1nonc1NC(=O)c1oc2ccccc2c1C	-7%	4%	i	66*	3%	i
O=C(c1ccc(Cl)cc1)N1CCN(c2ccnc3cc(Cl)ccc23)CC1	·	-10%	·	·	8%[57.5 µM]	·
O=C(Nc1cccc(C(=O)O)c1)Nc1nnc(-c2ccncc2)s1	·	·	·	·	11%	·
COc1ccc(NS(=O)(=O)c2ccc(NC(=O)N3CCCC3)cc2)cc1	2%	-5%	i	37	-6%	i
COc1ccc(Cn2c(C(=O)O)c(CNC3CCCC3)c3ccc(OC)cc32)cc1	1%	-18%	i	20	?	i
COc1ccccc1NC(=O)CSc1nnc(NC(=O)Nc2ccc(C)cc2)s1	-6%	-2%	i	78*	5%	i
SMILES	GALK inhibitor	FH mod	PTAP-TSG101 blk	DRV1 agonist	NTMT1 inh	B2AR arrestin ag
C#CC(C)(CC)NC(=O)Cn1nnc(-c2ccc(OCc3ccccc3F)cc2)n1 (centres undefined)	-3%	4%	i	91*	-1%	i
Fc1ccc(-n2ncc3c(Nc4ccc5c(c4)OCCO5)ncnc32)cc1	1%	-32%	i	92*	2%	i
COC1CC(OC2CCC3(C)C(=CCC4C3C(OC(C)=O)C(OC(=O)/C=C/c3ccccc3)C3(C)C(C(C)O)CCC43O)C2)OC(C)C1OC1CC(OC)C(OC2OC(C)C(OC3OC(CO)C(O)C(O)C3O)C(OC)C2O)C(C)O1 (centres undefined)	·	14%[13.5 µM]	·	·	10%[6.45 µM]	·
Cc1cc(OCCCSc2nc(-c3ccc(C(C)(C)C)cc3)nc3cc(=O)[nH]n23)ccc1Cl	-1%	?	i	-35	50µM*!	i
O=C(Nc1ccc(F)cc1)c1ccc2c(c1)NC(=O)c1ccccc1S2	11%	·	i	76*	·	i
CCCCN(CCCC)C(=O)CN1C[C@H](c2ccc3c(c2)OCO3)[C@@H](C(=O)O)[C@@H]1c1ccc(OC)cc1	·	1%	·	·	?	·
O=C(NCc1ccccc1Cl)C1CCC(CNS(=O)(=O)c2ccc(Br)s2)CC1 (centres undefined)	2%	-16%	i	98*	?	i
Cc1noc2ncnc(N3CCN(c4cccc(C(F)(F)F)c4)CC3)c12	2%	0%	i	9	8%	?
CCC(=O)O[C@H]1C(C)(C)[C@H]([C@@H](O)C(=O)OC)[C@]2(C)C(=O)[C@@]1(O)[C@H]1O[C@]13C1CC(=O)O[C@@H](c4ccoc4)[C@]1(C)CCC32 (some centres undefined)	·	7%[20.6 µM]	·	·	4%[12.6 µM]	·
Cc1cc2c(F)c(Oc3ncnn4cc(OCC(C)OC(=O)C(C)N)c(C)c34)ccc2[nH]1 (centres undefined)	·	-29%	·	·	?	·
O=C(NC1CCN(Cc2ccccc2)CC1)c1ccc(Cn2c(=O)c3ccccc3n(Cc3ccccc3)c2=O)cc1	0%	2%	i	10	79µM*	i
COc1ccccc1C1NC(=O)c2n[nH]c(-c3cccs3)c21 (centres undefined)	0%	-20%	i	104*	?	i
COc1ccc(/C=C/C(=O)Nc2ccc(Cl)c(Cl)c2)cc1	-3%	14%	i	68*	-8%	i
C=CC(=O)N1CCC[C@H](n2c(=O)n(-c3ccc(Oc4ccccc4)cc3)c3c(N)ncnc32)C1	·	·	·	·	89µM*	·
CC(=O)c1ccc(N2CCN(C(=O)CCC(=O)Nc3ccc4nc(N5CCCCC5)cc(C)c4c3)CC2)cc1	3%	-7%	i	18	?	i
CN1CCN(CCCNc2ncc(Cl)c(-c3cc4c(C(=O)NC5CC5)cccc4s3)n2)CC1	·	0%	·	·	79µM*	·
COc1ccc(CNC(=O)c2ccc(CS(=O)(=O)c3ccccc3OC)o2)cc1	0%	1%	i	-5	12%	i
